{"source": "PubChem BioAssay (NCATS)", "note": "A number with no mark means an inactive call. The call rests on the fitted dose curve; in most records, active means well fitted curve in the direction sought with a large enough effect; inconclusive means small, poorly fitted or top-dose-only effect, or another doubt; inactive means no such curve, though single readings can be large or run the other way."}
{"biological_target": "Methanococcus maripaludis chaperonin (MmCpn) (UniProt Q6LX38)", "sequence (Q6LX38 1-543)": "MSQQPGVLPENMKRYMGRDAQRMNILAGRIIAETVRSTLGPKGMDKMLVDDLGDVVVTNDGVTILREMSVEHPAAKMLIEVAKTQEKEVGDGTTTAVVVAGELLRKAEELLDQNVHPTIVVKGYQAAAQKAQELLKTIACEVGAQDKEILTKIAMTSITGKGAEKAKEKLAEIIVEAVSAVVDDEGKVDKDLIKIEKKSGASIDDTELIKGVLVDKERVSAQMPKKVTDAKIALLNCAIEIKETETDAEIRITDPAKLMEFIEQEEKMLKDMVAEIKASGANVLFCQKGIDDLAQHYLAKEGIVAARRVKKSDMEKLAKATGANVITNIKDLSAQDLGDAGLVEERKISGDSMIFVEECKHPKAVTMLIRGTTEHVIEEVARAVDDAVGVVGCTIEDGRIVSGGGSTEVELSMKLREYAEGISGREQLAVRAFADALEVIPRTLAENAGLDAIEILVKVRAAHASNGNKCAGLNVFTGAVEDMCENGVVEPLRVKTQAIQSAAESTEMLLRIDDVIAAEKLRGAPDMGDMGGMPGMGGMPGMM", "assay": "High-Throughput Screening for Modulators of Cytosolic Chaperonin Activity: MmCpn Primary Screen (AID 488978); further: 0% is about no effect", "settings": "Purified MmCpn ATPase activity, ADP HTRF detection, 10 min; series mostly up to 76.9 µM; activity change, negative = inhibition: at the top concentration", "from_the_text": "Chaperonins are key components of the cellular chaperone machinery. These large complexes consist of two stacked 7-9 membered rings, each containing a central cavity. Substrates are folded within the cavity in an ATP-dependent manner. TRiC is a complex of eight different, essential proteins. As each of the genes encoding the eight subunits is essential for cell viability and no protocol has been developed to overexpress this enzyme to high levels, several groups have turned to the archaeal homolog of TRiC from Methanococcus maripaludis (MmCpn) as a model system for the study of the type II chaperonin family.\nMmCpn was kindly provided by the laboratory of Judith Frydman.\n1. Dispense 1.5 ul enzyme of either TriC at 100 nM or MmCpn at 50 nM final concentration.\n2. Transfer 23 nl of compound to plate, incubate 5 min at RT.\n3. 1.5 ul ATP at 30 uM at final concentration dispensed into plate.\n4. Incubate for 10 minutes at 37C (MmCPN), 30C (TriC).\n5. 3 ul of the Cisbio ADP Transcreener HTRF detection reagent prepared according to protocol dispensed into plate.\n6. Incubate for 5 minutes.\n7. Read using EnVision plate reader at Excitation = 320nm and Emission = 590nm, 665nm", "units": {"activity change, negative = inhibition": "%"}}
{"smiles": "COc1cc(Cc2cnc(N)nc2N)cc(OC)c1OC", "activity change, negative = inhibition": 0.99}
{"smiles": "CCn1cc(C(=O)O)c(=O)c2cc3c(cc21)OCO3", "activity change, negative = inhibition": -0.326}
{"smiles": "CN(C)C(=O)Oc1ccc[n+](C)c1", "activity change, negative = inhibition": 0.945}
{"smiles": "C[N+](C)(C)CCCCCCCCCC[N+](C)(C)C", "activity change, negative = inhibition": 2.83}
{"smiles": "C[n+]1cc2c3c(ccc2c2ccc4cc5c(cc4c21)OCO5)OCO3", "activity change, negative = inhibition": -17.8}
{"smiles": "CN(C)CC/C=C1\\c2ccccc2COc2ccccc21", "activity change, negative = inhibition": -1.59}
{"smiles": "CC(N=C(NC#N)Nc1ccncc1)C(C)(C)C", "note": "(stereo not given)", "activity change, negative = inhibition": -0.97}
{"smiles": "CCCCNc1ccc(C(=O)OCCN(C)C)cc1", "activity change, negative = inhibition": -1.19}
{"smiles": "CN/C(=C\\[N+](=O)[O-])NCCSCc1ccc(CN(C)C)o1", "activity change, negative = inhibition": 2.01}
{"smiles": "Nc1ncn([C@@H]2O[C@H](CO)[C@@H](O)[C@H]2O)c(=O)n1", "activity change, negative = inhibition": 1.38}
{"smiles": "NC(=O)N1c2ccccc2C=Cc2ccccc21", "activity change, negative = inhibition": 0.647}
{"smiles": "Cc1ccc(Cl)c(Nc2ccccc2C(=O)O)c1Cl", "activity change, negative = inhibition": 3.98}
{"smiles": "COCCOC(=O)C1=C(C)NC(C)=C(C(=O)OC(C)C)C1c1cccc([N+](=O)[O-])c1", "note": "(stereo not given)", "activity change, negative = inhibition": -1.74}
{"smiles": "COc1cc2c(cc1OC)-c1cc(=Nc3c(C)cc(C)cc3C)n(C)c(=O)n1CC2", "activity change, negative = inhibition": 0.329}
{"smiles": "C[C@H](CS)C(=O)N1CCC[C@H]1C(=O)O", "activity change, negative = inhibition": -0.177}
{"smiles": "CCN1CCc2nc(N)oc2CC1", "activity change, negative = inhibition": -0.83}
{"smiles": "C(=C\\c1ccccc1)/CN1CCN(C(c2ccccc2)c2ccccc2)CC1", "activity change, negative = inhibition": 0.558}
{"smiles": "COc1ccc([C@@H]2Sc3ccccc3N(CCN(C)C)C(=O)[C@@H]2OC(C)=O)cc1", "activity change, negative = inhibition": -2.18}
{"smiles": "NC(N)=N/N=C/c1c(Cl)cccc1Cl", "activity change, negative = inhibition": 1.57}
{"smiles": "COc1ccc(CCN(C)CCCC(C#N)(c2cc(OC)c(OC)c(OC)c2)C(C)C)cc1OC", "note": "(stereo not given)", "activity change, negative = inhibition": 1.41}
{"smiles": "CNCCC(Oc1ccccc1OC)c1ccccc1", "note": "(stereo not given)", "activity change, negative = inhibition": 0.401}
{"smiles": "O=C(O)CP(=O)(O)O", "activity change, negative = inhibition": 1.71}
{"smiles": "CN1CCN(CC(=O)N2c3ccccc3C(=O)Nc3cccnc32)CC1", "activity change, negative = inhibition": 1.03}
{"smiles": "CC(C)(C)c1ccc(C(=O)CCCN2CCC(OC(c3ccccc3)c3ccccc3)CC2)cc1", "activity change, negative = inhibition": 2.25}
{"smiles": "COc1cc(C(=O)OCCCN2CCCN(CCCOC(=O)c3cc(OC)c(OC)c(OC)c3)CC2)cc(OC)c1OC", "activity change, negative = inhibition": -1.7}
{"smiles": "c1cnc(N2CCN(Cc3ccc4c(c3)OCO4)CC2)nc1", "activity change, negative = inhibition": 2.84}
{"smiles": "C[C@]12CCC(=O)C=C1CC[C@@H]1[C@@H]2C(=O)C[C@@]2(C)[C@H]1CC[C@]2(O)C(=O)CO", "activity change, negative = inhibition": -0.143}
{"smiles": "NC(Cc1ccc(Cl)cc1)C(=O)O", "note": "(stereo not given)", "activity change, negative = inhibition": -2.48}
{"smiles": "COc1ccc(CN(CCN(C)C)c2ccccn2)cc1", "activity change, negative = inhibition": 1}
{"smiles": "C#CCN(C)CCCOc1ccc(Cl)cc1Cl", "activity change, negative = inhibition": -1.11}
{"smiles": "CCCNC(C)C(=O)Nc1ccccc1C", "note": "(stereo not given)", "activity change, negative = inhibition": 0.946}
{"smiles": "NS(=O)(=O)c1cc2c(cc1Cl)NC(C1CC3C=CC1C3)NS2(=O)=O", "note": "(stereo not given)", "activity change, negative = inhibition": 0.0956}
{"smiles": "CC(=O)[C@]1(O)Cc2c(O)c3c(c(O)c2[C@@H](O[C@H]2C[C@H](N)[C@H](O)[C@H](C)O2)C1)C(=O)c1ccccc1C3=O", "activity change, negative = inhibition": -5.77}
{"smiles": "CCCN(CCC)C(=O)C(CCC(=O)O)NC(=O)c1ccccc1", "note": "(stereo not given)", "activity change, negative = inhibition": 3.92}
{"smiles": "CN1C[C@H](C(=O)N[C@]2(C)O[C@@]3(O)[C@@H]4CCCN4C(=O)[C@H](Cc4ccccc4)N3C2=O)C[C@@H]2c3cccc4[nH]cc(c34)C[C@H]21", "activity change, negative = inhibition": 1.97}
{"smiles": "O=c1[nH]c(=O)n([C@H]2C[C@H](O)[C@@H](CO)O2)cc1Br", "activity change, negative = inhibition": -1.22}
{"smiles": "O=C(O)CCCCCCCC(=O)O", "activity change, negative = inhibition": -4.45}
{"smiles": "CCN1CCC[C@H]1CNC(=O)c1c(O)c(Cl)cc(Cl)c1OC", "activity change, negative = inhibition": 0.614}
{"smiles": "CCOC(=O)c1cnc2c(cnn2CC)c1NN=C(C)C", "activity change, negative = inhibition": 0.442}
{"smiles": "O=C(O)CN(CCN(CC(=O)O)CC(=O)O)CCN(CC(=O)O)CC(=O)O", "activity change, negative = inhibition": 2.4}
